# Screen size: about 1,000 compounds; about 200 (20%) were called active. Only a sample is shown. Measured potencies and affinities stand elsewhere. Unmarked numbers belong to inactive results. Rule as the data show it: active = inhibition above about 55%; inactive = the rest.
# Target: Dual specificity protein phosphatase 3 (Homo sapiens) (UniProt P51452)
# Test: VHR1 phosphatase inhibitors, biochemical (AID 1878)
# Conditions: recombinant VHR phosphatase, fluorogenic substrate; at 13.3 µM; stronger effect = higher value
# Dual specificity protein phosphatase 3 (Homo sapiens), sequence (P51452 whole entry, looked up): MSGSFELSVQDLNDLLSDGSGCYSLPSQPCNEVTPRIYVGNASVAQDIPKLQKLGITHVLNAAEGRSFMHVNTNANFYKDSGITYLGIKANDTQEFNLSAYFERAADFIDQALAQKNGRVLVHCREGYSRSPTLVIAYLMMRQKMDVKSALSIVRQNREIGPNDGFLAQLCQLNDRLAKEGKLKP
row,SMILES,inhibition
1,Cc1ccc(OCCCCN2CCCCC2)cc1,6.5%
2,CC1(C(=O)O)CCC(C(=O)NC2CCCCCC2)C1(C)C (centres undefined),-1.3%
3,COc1ccc(-n2nc(C(=O)NCC3CCCO3)c3ccccc3c2=O)cc1 (centres undefined),-4%
4,O=C(CSc1n[nH]c(=O)[nH]c1=O)Nc1ccc2c(c1)C(=O)c1ccccc1C2=O,98% (active)
5,Cc1ccc(NC2CCCN(C(=O)c3ccccn3)C2)cc1C (centres undefined),-5.3%
6,CN(c1ccccc1)S(=O)(=O)c1nnc(NC(=O)C2CCCCC2)s1,-1.3%
7,O=C(c1ccc(CS(=O)c2ccccc2Cl)o1)N1CCN(c2ccccc2)CC1 (centres undefined),2.8%
8,COc1ccccc1CN1CCCC(CN(CCN(C)C)C(=O)C2CCCC2)C1 (centres undefined),-18.4%
9,Cn1nnc2cc(C(=O)Nc3ccccc3F)ccc21,-4.2%
10,CCN1CCN(CCCNC(=O)CS(=O)(=O)Cc2nc(-c3ccccc3C)oc2C)CC1,-9.5%
11,Cc1cc(Cl)c2oc(C(=O)NC(C)c3ccncn3)c(C)c2c1 (centres undefined),-5.8%
12,COc1ccc(C(=O)N2CCCCCCC2)cc1OC1CCN(C(C)C)CC1,-3.1%
13,CC1=C(C(=O)OCC2CCCCC2)C(c2ccc(F)cc2)NC(=O)N1 (centres undefined),-8.4%
14,COc1ccc2[nH]c(=O)c(-c3noc(-c4ccc(F)cc4)n3)cc2c1,97.2% (active)
15,CCCN1C2CCCC1CC(NC(=O)NC13CC4CC(CC(C4)C1)C3)C2 (centres undefined),25.2%
16,COc1ccc(CC(=O)N/N=C(\C)CC(=O)Nc2ccc(N(C)C)cc2)cc1,-12.6%
17,Cc1nc2sccn2c(=O)c1S(=O)(=O)Nc1ccc(N2CCN(S(C)(=O)=O)CC2)cc1,-12.5%
18,Nc1cc(=O)[nH]c(SCCSc2ccc(F)cc2)n1,-2.2%
19,Cc1ccc(CNS(=O)(=O)c2c(C)[nH]c(=O)[nH]c2=O)cc1,-4.8%
20,COC(=O)c1ccc(CNC(=O)C2CCC(=O)N(Cc3ccccn3)C2)cc1 (centres undefined),-6%
21,COc1cccc(-c2coc3cc4oc(=O)c(CCC(=O)O)c(C)c4cc23)c1,-0.1%
22,Cc1c(C)c2ccc(O[C@@H]3O[C@H](CO)[C@H](O)[C@H](O)[C@H]3O)c(C)c2oc1=O,-3.5%
23,NC(=O)c1ccc(C(=O)N/N=C/c2cccc(Oc3ccccc3)c2)cc1,-0.5%
24,Cc1ccc(NC(=O)CN2C(=O)S/C(=C\c3ccc(-c4cccc(C(=O)O)c4C)o3)C2=O)cc1,97.5% (active)

row,SMILES,inhibition
1,CCn1c(SCC(=O)Nc2ccc(-c3nc4ccc(C)cc4s3)cc2)nnc1-c1ccccc1,88.3% (active)
2,COc1cccc(CNc2cc(C)ccn2)c1O,-6.7%
3,Fc1ccccc1/C=N/n1c(C2CCCCC2)n[nH]c1=S,7.2%
4,CCN(CC)CCNC(=O)Cn1cnc2sc(C)c(S(=O)(=O)N3CC(C)CC(C)C3)c2c1=O (centres undefined),-8.4%
5,COC(=O)C1=NN(C(=O)c2ccccc2)C(O)(c2ccc([N+](=O)[O-])cc2)C1 (centres undefined),-7.4%
6,O=C(CN1CCCCC1)N/N=C/c1cccc(Cl)c1,-9.7%
7,Cc1ccc(CN2CCN(Cc3cccc(C)n3)CC2CCO)cc1 (centres undefined),3.8%
8,CN(C(=O)c1ccc(COc2ccccc2Cl)o1)c1ccccc1,15%
9,O=C(CCCC(=O)N(CC(=O)NC1CCCC1)c1cccc(F)c1)Nc1ccccn1,-10.4%
10,O=C(N/N=C1/C(=O)c2cccc3cccc1c23)c1ccc(Cl)cc1,98.9% (active)
11,COc1ccc(Br)cc1/C=N/n1nnnc1N,5.9%
12,COc1ccc(CC(=O)Nc2cccc3c2CCCC3)cc1,-12.1%
13,COCCn1c(SCC(=O)N2CCCC(C)C2)nnc1-c1ccco1 (centres undefined),-3.4%
14,COc1cccc(-c2ocnc2C(=O)Nc2ccc(N3CCOCC3)cc2N2CCOCC2)c1,-5.2%
15,Cc1cc(=O)oc2cc(OC(C)C(=O)NCCc3ccc(S(N)(=O)=O)cc3)ccc12 (centres undefined),-4.7%
16,CC(NC(=O)COc1ccc(/C=N/NC(=O)CO)cc1)c1ccccc1 (centres undefined),1.2%
17,NC(=O)c1ccc(NC(=O)CS(=O)(=O)c2cn(CC(=O)N3CCCC3)c3ccccc23)cc1,-13.4%
18,Cc1ccc2nc(SCC(=O)NCc3ccc(F)cc3)[nH]c2c1,19.1%
19,CCCCNC(=O)c1cn(C)c2ccc(S(=O)(=O)N3CCCC3)cc2c1=O,-4%
20,Cc1ccc(NC(=O)CN2C(=O)S/C(=C/c3ccc(-c4cccc(C(=O)O)c4)o3)C2=O)cc1,93.9% (active)
21,COc1cccc(C2c3[nH]c4ccccc4c3C[C@H]3C(=O)N(CCCOC(C)C)CC(=O)N23)c1 (some centres undefined),10.9%
22,CCN(CC)c1ccc(NS(=O)(=O)c2ccc(-c3ccc(=O)[nH]n3)o2)c(C)c1,-2.9%
23,Cc1ccc(N2C(=O)c3ccccc3C2=O)nc1,-3.1%
24,CCOCCn1c2ccccc2c2nc3ccccc3nc21,-4.2%

row,SMILES,inhibition
1,c1cc(-c2nnc3sc(C4CCCCC4)nn23)ccn1,-3.4%
2,CC(C)OCCCNC(=S)Nc1ccc(S(N)(=O)=O)cc1,54.9% (active)
3,CN(CC1CCCN(CCc2ccc(F)cc2)C1)C(=O)CCC(N)=O (centres undefined),-4.8%
4,CC(C(=O)O)N1C(=O)/C(=C/C=C/c2ccco2)SC1=S (centres undefined),97.9% (active)
5,CN1CCN(CCNC(=O)Cn2c(=O)c3cccn3c3ccc(F)cc32)CC1,-1%
6,O=C(CN1CCN(S(=O)(=O)c2ccc(Br)cc2)CC1)c1ccc(O)c(O)c1,-4.1%
7,Cn1c(=O)oc2cc(S(=O)(=O)N3CCCC(C(=O)NCc4ccc5c(c4)OCO5)C3)ccc21 (centres undefined),9.1%
8,CC(=O)NCCc1nc2cc(NC(=O)c3ccc([N+](=O)[O-])cc3)ccc2n1C,-5.3%
9,CCC1CN(C(=O)NCc2ccc(F)cc2)c2ccccc2O1 (centres undefined),7.8%
10,O=C(O)C(Cc1ccccc1)N1C(=O)/C(=C/C=C/c2ccco2)SC1=S (centres undefined),71.7% (active)
11,Cc1c(C(=O)N2CCCCC2)c(S(=O)(=O)N2CCN(c3ccc(F)cc3)CC2)c(C)n1C,-7%
12,Cn1c(/C=C/c2ccc(Cl)cc2Cl)c([N+](=O)[O-])c(=O)n(C)c1=O,20.2%
13,O=C(COC(=O)CNC(=O)c1ccc(Cl)cc1Cl)Nc1ccc(N2CCOCC2)cc1,1.8%
14,COCCCNC(=O)c1ccc(CS(=O)(=O)c2ccccc2OC)o1,-5.7%
15,CC(=O)N1c2ccc(S(=O)(=O)N(C)CC(=O)Nc3cccc(C)c3)cc2CC1C (centres undefined),-2.3%
16,CCCN1C2CCCC1CC(NC(=O)c1ccc(C(C)(C)C)cc1)C2 (centres undefined),-2.3%
17,CN(C)c1ccc(N=Cc2cccn2C)cc1,0.6%
18,COc1cc(/C=C2/C(=O)NN(c3ccc(Cl)cc3)C2=O)cc(OC)c1O,17.9%
19,CCOC(=O)C1CCCN(CC(=O)Nc2nccs2)C1 (centres undefined),23.9%
20,c1ccc(NC2=NCCCS2)cc1,-2.2%
21,O=C(c1cc(F)c(F)c(F)c1F)N1CCN(Cc2ccc3c(c2)OCO3)CC1,-6.3%
22,CCN(CC)c1ccc(NC(=O)c2c(C)noc2C)cc1,-3.1%
23,O=C(O)C1Nc2c(O)cc(Cl)c([N+](=O)[O-])c2C2C=CCC12 (centres undefined),92.7% (active)
24,CN(C)c1ccc(NC(=O)CSc2nnc(C3CCCCC3)n2N)cc1,-7.6%

row,SMILES,inhibition
1,COc1cc(NC(=O)c2cnc(NCc3ccccc3)nc2C)cc(OC)c1OC,-1.7%
2,CN(C)C(=O)OCC1COc2ccccc2O1 (centres undefined),0.1%
3,COc1cccc(C(N)=O)c1OC(=O)Cc1ccccc1F,-0.1%
4,O=C(O)c1ccc(N2C(=O)/C(=C/c3ccc(-c4ccc([N+](=O)[O-])cc4)o3)C=C2c2ccccc2)cc1,99% (active)
5,CCc1ccc(/C=C/c2c([N+](=O)[O-])c(=O)n(C)c(=O)n2C)cc1,3.6%
6,COCCNC(=O)c1cccc(OC2CCN(C(C)COc3ccccc3)CC2)c1 (centres undefined),-14.8%
7,CC(c1ccccc1)N1CCn2c(nc3cc(NC(=O)NC4CCCCC4)ccc32)C1 (centres undefined),-21.4%
8,CCOC(=O)c1ccc(N/N=C/c2cc(Br)cc([N+](=O)[O-])c2O)cc1,27.8%
9,CN(Cc1ccccc1)C(=O)COC(=O)COc1ccc(C#N)cc1,-2.2%
10,Cn1nc(C(=O)NCCCN2CCCCC2)c2c1-c1ccccc1S(=O)(=O)C2,-6.6%
11,O=C(N[C@@H](Cc1ccccc1)C(=O)N1CCC2(CC1)NCCc1[nH]cnc12)c1cccc(F)c1,19.9%
12,CN1CCC(N(C)S(=O)(=O)c2ccc(Cl)cc2)CC1,-9.6%
13,O=C(CN1CCN(c2ccc(O)cc2)CC1)N1CCc2ccccc21,-16.5%
14,CC(C)=C(NC(=O)c1ccccc1)C(=O)NCCc1nc2ccccc2[nH]1,26.9%
15,Cc1ccc(/C=N/N(C)C2=NS(=O)(=O)c3ccccc32)cc1,21.9%
16,O=C(c1cc(C2CC2)on1)N1CCCC(N2CCN(c3ccc(F)cc3)CC2)C1 (centres undefined),0.4%
17,Cc1ccc(-c2[nH]ncc2C(=O)c2ccccc2C)c(O)c1,-9%
18,COc1cccc(C2NC(=O)CCC2[N+](=O)[O-])c1OC (centres undefined),3.9%
19,NC(=S)N/N=C/c1ccc2cccc(OCc3ccccc3)c2n1,9.9%
20,COc1ccc(C(=O)CCC(=O)Nc2ccc(N3CCCCC3)cc2)cc1OC,-1.2%
21,Cc1cc(=O)oc2c3c(cc(OCC(=O)NCC(=O)N[C@H](C(=O)O)C(C)C)c12)OC(C)(C)CC3,9.6%
22,Nc1c2c(nc3c1CCCC3)CCCC2 (tested in a mixture with another compound),-12.1%

# — PubChem BioAssay AID1878 (Sanford-Burnham Center for Chemical Genomics, 2009)
